Data as given in PubChem BioAssay (NCATS).
Records with an inconclusive call do not appear. Values without a mark were called inactive. Calls of active or inactive are those of the source. Calls come from the whole dose curve; as a rule, active = well fitted activation curve with a large enough effect; inconclusive = small, poorly fitted or top-dose-only effect; inactive = no such curve, though single readings can be large or run the other way.

These compounds were tested against Cellular tumor antigen p53 (Homo sapiens) (UniProt P04637) (assay: Primary qHTS for small molecule compounds that upregulate eGFP-tagged delta133p53alpha (in N-terminal) cells. (AID 2060322; note: nearly all actives have a fitted effect of over 75% in size;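 for activation: series mostly up to about 56 µM; 0% = DMSO vehicle and 100% = reference activator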)). Conditions: NCI-H358 eGFP-delta133p53alpha fluorescence, 24 h; activation: active compounds read high.
How it was run: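 NCI-H358 cells pre-induced 24 h with 10 ng/ml doxycycline for eGFP-delta133p53alpha, plated dox-free and exposed 24 h at 37C to titrated compounds. Fixed, Hoechst-stained; gated GFP peak intensity by laser scanning cytometry, normalized to DMSO (0%) and 57.5 uM 5-azacytidine (100%).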
Potency is the fitted concentration of half-maximal effect.

Cellular tumor antigen p53 (Homo sapiens), sequence (P04637 whole entry, looked up): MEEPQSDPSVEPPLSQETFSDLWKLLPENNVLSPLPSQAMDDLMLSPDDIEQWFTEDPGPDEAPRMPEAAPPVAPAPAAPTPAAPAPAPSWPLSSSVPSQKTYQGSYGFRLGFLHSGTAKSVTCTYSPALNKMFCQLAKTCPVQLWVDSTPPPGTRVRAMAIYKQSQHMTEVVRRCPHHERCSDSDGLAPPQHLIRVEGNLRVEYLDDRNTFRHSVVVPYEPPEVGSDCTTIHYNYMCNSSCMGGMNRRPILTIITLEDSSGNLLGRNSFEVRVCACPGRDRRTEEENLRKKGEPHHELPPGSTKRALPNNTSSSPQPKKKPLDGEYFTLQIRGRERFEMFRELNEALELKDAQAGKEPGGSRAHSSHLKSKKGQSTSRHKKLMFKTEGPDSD

Compared with `Nc1nc(Cl)nc2c1ncn2[C@@H]1O[C@H](CO)[C@@H](O)[C@H]1F`, `Cc1cn([C@H]2C[C@H](F)[C@@H](CO)O2)c(=O)[nH]c1=O` is higher in activation: -22.8% for the first, 0.837% for the second.

Going from `CNCCc1ccccn1` to `CN(C)CCN(Cc1ccsc1)c1ccccn1`, the activation falls from 5.02% to -27.6%.

First: COc1cc(CNC(=O)CCCCC=CC(C)C)ccc1O
Second: CCCCCCCC/C=C/C(=O)O
The activation of the first is lower: -14.9% for the first, -2.82% for the second.

Compared with `CCN(C(=O)CO)[C@H]1CN(C(=Nc2cccc(OC(F)F)c2)NC#N)N=C1c1ccc(Cl)c(Cl)c1`, `O=C(OCCN1CCOCC1)c1cccnc1Nc1cccc(C(F)(F)F)c1` is lower in activation: 19% for the first, -7.34% for the second.

Going from `NS(=O)(=O)c1ccc(N2CCCCS2(=O)=O)cc1` to `NS(=O)(=O)c1cc2c(cc1C(F)(F)F)NCNS2(=O)=O`, the activation falls from 7.34% to 6.21%.

Compared with `CC(=O)N1CCN(c2ccc(OCc3nn(C)c(C)c3-c3cccc4c(CCCOc5cc(C)c(Cl)c(C)c5)c(C(=O)O)n(Cc5cccnc5)c34)cc2)CC1`, `N=C(N)c1ccc(OCCCOc2ccc(C(=N)N)cc2)cc1` is lower in activation: -5.22% for the first, -15.9% for the second.

First: O=C1NC(=O)C(=Cc2cccc(C(F)(F)F)c2)S1
Second: COc1cc(Cl)cn2c(-c3cccc(NC4CNC4)n3)cnc12
The activation of the first is higher: 2.49% for the first, -0.246% for the second.

First: CC[N+](CC)(CC)CCOc1ccc(/C=C/c2ccccc2)cc1
Second: CCN(CC)CCc1nc(-c2ccccc2)no1
The activation of the first is higher: -19.2% for the first, -25.1% for the second.

Going from `CCOC(=O)C(O)c1ccccc1` (centres undefined) to `CCCCCCCCCCCCCC[N+](C)(C)Cc1ccccc1`, the activation rises from -24.3% to 27.6%.

Compared with `FC(F)(F)C(Cl)Br` (centres undefined), `O=P(O)(O)OCC(O)CO` (centres undefined) is lower in activation: 8.37% for the first, -9.21% for the second.

First: N[C@H]1C(O)O[C@H](CO)[C@@H](O)[C@@H]1O (some centres undefined)
Second: C[C@@H]1CCN(C(=O)[C@H](CCCN=C(N)N)NS(=O)(=O)c2cccc3c2NC[C@H](C)C3)[C@@H](C(=O)O)C1
The activation of the first is lower: -0.837% for the first, 2.82% for the second.

Work on `CN1CCCCC1CCN1c2ccccc2Sc2ccc(S(C)=O)cc21` (centres undefined) yielded an activation of -3.95%.

For `CC(NC(=O)c1ccccc1N=Cc1c(O)ccc2ccccc12)c1ccccc1` (centres undefined), the Potency was 43.2 µM (active).
